These results are taken from PubChem BioAssay.

“And” between values parts separate entries of the source, which are not always exact repeats. Equal entries are not always repeated. The source made the active and inactive calls.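 Rule for the calls: active = compounds whose cell count with miR-34 switched on is under 0.7 times the count with it off; inactive = the rest.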

One assay in a line: sensitizers of A549 cells to miR-34 induction, primary screen, imaging, A549 dox-inducible miR-34, nuclei and caspase counts (AID 1347080). Note: test concentration not given here. The settings on record: A549 miR-34 inducible, Hoechst nuclei count, 48 h; stronger effect = lower value; cell number ratio, induced over uninduced.
Regarding `Cn1nc(NC(=O)Cn2cc(-c3nccc4occc34)cn2)c2ccccc21`, the fold change was 0.83 (inactive).

`Cc1nn(C)cc1-c1ccnc(N2CCCN(c3ccc(F)cc3)CC2)n1`: the fold change was 0.74 (inactive).

As to `O=c1c2nccnc2ncn1Cc1scnc1-c1ccccc1`, the fold change is 0.893 (inactive).

Regarding `Nc1nc(Nc2cccc(Cl)c2)sc1C(=O)c1ccc(F)cc1`, the fold change was 0.868 (inactive).

As to `O=c1[nH]cnc2c1ncn2C1CCC(CO)O1` (stereo not drawn), the fold change is 0.874 (inactive) and 0.873 (inactive).

Consider `Cn1nc(C(C)(C)C)cc1NC(=O)Nc1ccc(Cl)cc1`, for which the fold change is 0.806 (inactive).

Turning to `O=C1CN(c2ncnc3sccc23)CCN1Cc1cccc(F)c1`, the fold change is 0.826 (inactive).

With `Nc1nc(Cl)nc2c1ncn2C1CC(O)C(CO)O1` (stereo not drawn), the fold change was 0.657 (active) and 0.485 (active).

Regarding `CC(=O)NCCc1ccc(S(N)(=O)=O)cc1`, the fold change was 0.918 (inactive).

`CC(C)(C)c1cn(C2CCN(C(=O)c3cnc4ccccc4n3)CC2)nn1`: the fold change was 0.867 (inactive).

In the case of `Nc1nc(NCc2ccncc2)c2cn[nH]c2n1`, the fold change was 0.931 (inactive).

`CN1CCN(Cc2cccc(Oc3ccccc3)c2)CC1CCO` (stereo not drawn): the fold change was 0.916 (inactive).

Consider `Cc1ccc(CN2CCN(c3ncnc4sccc34)CC2=O)cc1`, for which the fold change is 0.911 (inactive).

On to `O=C(O)c1ccc(-c2ccc([N+](=O)[O-])cc2Cl)o1`, for which the fold change was 0.876 (inactive).

As to `NC(=O)c1ccccc1-c1cccc2ccccc12`, the fold change was 0.84 (inactive).

With `C=CCn1cc(-c2nc3c([nH]2)c(-c2cccnc2)nn3C)c(C)n1`, the fold change is 0.874 (inactive).

Take `CCN(CCc1ccccn1)C(=O)c1cc(-c2cnc(N)nc2)nc2c(C)cccc12`: the fold change is 0.904 (inactive).

In the case of `COc1ncccc1C(=O)N1CCOc2ccccc21`, the fold change is 1 (inactive).

Take `Cc1nnc(NC(=O)NCC(c2ccccc2)c2ccccc2)s1`: the fold change is 0.837 (inactive).

As to `COC(=O)CN1CCN(c2ncnc3sccc23)C(C)C1=O` (stereo not drawn), the fold change is 0.854 (inactive).

For the compound `COc1cccc(Cc2noc(-c3nccc4ccccc34)n2)c1`, the fold change was 0.933 (inactive).

In the case of `COc1ccc2c(c1)CCN(C(=O)Nc1n[nH]c(-c3ccccc3F)n1)C2`, the fold change is 0.904 (inactive).

On to `O=C(O)c1cnc(-c2ccccc2)[nH]1`, for which the fold change was 0.939 (inactive).

As for `O=C(c1cccc(=O)[nH]1)N(Cc1cccnc1)Cc1ccc2c(c1)OCO2`, the fold change was 0.964 (inactive).

For `CCN(CC)C(=O)c1c(NC(=O)c2cccs2)sc2c1CCCC2`, the fold change is 1.02 (inactive).

`O=C(O)c1ccc(-c2ccccc2C(F)(F)F)o1`: the fold change was 0.879 (inactive).

For the compound `COc1cc(F)c(-c2nc3c(cnn3Cc3cccs3)[nH]2)c(F)c1`, the fold change was 0.818 (inactive).

Turning to `CN(C)CCc1c[nH]c2ccc(CC3COC(=O)N3)cc12` (stereo not drawn), the fold change is 0.908 (inactive) and 0.936 (inactive).

For the compound `NC(N)=NC(N)=Nc1cc(C(F)(F)F)ccc1Cl`, the fold change was 0.901 (inactive).

As for `O=C(O)CCc1c[nH]c2ccccc12`, the fold change was 0.896 (inactive).

As for `Cn1nc(-c2cccnc2)c2[nH]c(-c3ccccc3OC(F)F)nc21`, the fold change was 0.875 (inactive).

Regarding `Nc1ccn(C2CCC(CO)O2)c(=O)n1` (stereo not drawn), the fold change is 0.958 (inactive) and 0.921 (inactive).

For `C=CCNC(=O)c1cccnc1-c1ccc(OC)c2ncccc12`, the fold change was 0.914 (inactive).

Consider `OCCCc1cn(CC2CCN(c3ncnc4nc[nH]c34)CC2)nn1`, for which the fold change was 0.959 (inactive).

As to `O=C(O)CNC(=O)Cc1c[nH]c2ccccc12`, the fold change was 0.855 (inactive).

In the case of `CC(=O)NCC1CN(c2ccc(N3CCOCC3)c(F)c2)C(=O)O1` (stereo not drawn), the fold change is 0.917 (inactive) and 0.981 (inactive).

`CSCCC(NC(C)=O)C(=O)O` (stereo not drawn): the fold change is 0.861 (inactive).

With `O=C1CN(c2ncnc3nc[nH]c23)CCN1CCc1ccccc1`, the fold change was 0.93 (inactive).

Take `CCn1ncc(NC(=O)Cn2cc(-c3cccc(-n4cccn4)c3)cn2)n1`: the fold change is 0.876 (inactive).

Still in this assay, the particulars now being: A549 miR-34 inducible, Hoechst nuclei count, 48 h; measured here: relative caspase fold change +Dox/-Dox.
As to `Cn1nc(NC(=O)Cn2cc(-c3nccc4occc34)cn2)c2ccccc21`, the fold change is 2.06.

Take `Cc1nn(C)cc1-c1ccnc(N2CCCN(c3ccc(F)cc3)CC2)n1`: the fold change came out at 1.79.

On to `O=c1c2nccnc2ncn1Cc1scnc1-c1ccccc1`, for which the fold change turned out to be 0.515.

Turning to `Nc1nc(Nc2cccc(Cl)c2)sc1C(=O)c1ccc(F)cc1`, the fold change worked out at 0.635.

`O=c1[nH]cnc2c1ncn2C1CCC(CO)O1` (stereo not drawn): the fold change is 1.69 and 1.3.

Consider `Cn1nc(C(C)(C)C)cc1NC(=O)Nc1ccc(Cl)cc1`, for which the fold change is 1.05.

On to `O=C1CN(c2ncnc3sccc23)CCN1Cc1cccc(F)c1`, for which the fold change came out at 1.63.

In the case of `Nc1nc(Cl)nc2c1ncn2C1CC(O)C(CO)O1` (stereo not drawn), the fold change is 3.27 and 5.56.

Take `CC(=O)NCCc1ccc(S(N)(=O)=O)cc1`: the fold change was determined as 0.641.

Take `CC(C)(C)c1cn(C2CCN(C(=O)c3cnc4ccccc4n3)CC2)nn1`: the fold change came out at 1.26.

Regarding `Nc1nc(NCc2ccncc2)c2cn[nH]c2n1`, the fold change amounted to 0.844.

On to `CN1CCN(Cc2cccc(Oc3ccccc3)c2)CC1CCO` (stereo not drawn), for which the fold change came to 1.42.

Take `Cc1ccc(CN2CCN(c3ncnc4sccc34)CC2=O)cc1`: the fold change amounted to 1.87.

As to `O=C(O)c1ccc(-c2ccc([N+](=O)[O-])cc2Cl)o1`, the fold change was found to be 0.203.

In the case of `NC(=O)c1ccccc1-c1cccc2ccccc12`, the fold change was found to be 1.62.

For the compound `C=CCn1cc(-c2nc3c([nH]2)c(-c2cccnc2)nn3C)c(C)n1`, the fold change amounted to 0.787.

`CCN(CCc1ccccn1)C(=O)c1cc(-c2cnc(N)nc2)nc2c(C)cccc12`: the fold change was found to be 1.79.

As to `COc1ncccc1C(=O)N1CCOc2ccccc21`, the fold change was found to be 1.28.

`Cc1nnc(NC(=O)NCC(c2ccccc2)c2ccccc2)s1`: the fold change is 0.947.

In the case of `COC(=O)CN1CCN(c2ncnc3sccc23)C(C)C1=O` (stereo not drawn), the fold change came to 1.54.

Regarding `COc1cccc(Cc2noc(-c3nccc4ccccc34)n2)c1`, the fold change stood at 1.27.

For the compound `COc1ccc2c(c1)CCN(C(=O)Nc1n[nH]c(-c3ccccc3F)n1)C2`, the fold change was 0.695.

Regarding `O=C(O)c1cnc(-c2ccccc2)[nH]1`, the fold change amounted to 0.271.

Consider `O=C(c1cccc(=O)[nH]1)N(Cc1cccnc1)Cc1ccc2c(c1)OCO2`, for which the fold change came out at 1.96.

`CCN(CC)C(=O)c1c(NC(=O)c2cccs2)sc2c1CCCC2`: the fold change was determined as 0.802.

`O=C(O)c1ccc(-c2ccccc2C(F)(F)F)o1`: the fold change was 0.45.

As for `COc1cc(F)c(-c2nc3c(cnn3Cc3cccs3)[nH]2)c(F)c1`, the fold change was found to be 1.31.

Consider `CN(C)CCc1c[nH]c2ccc(CC3COC(=O)N3)cc12` (stereo not drawn), for which the fold change was 1.13 and 0.401.

In the case of `NC(N)=NC(N)=Nc1cc(C(F)(F)F)ccc1Cl`, the fold change is 0.694.

Regarding `O=C(O)CCc1c[nH]c2ccccc12`, the fold change was 0.538.

As to `Cn1nc(-c2cccnc2)c2[nH]c(-c3ccccc3OC(F)F)nc21`, the fold change stood at 0.925.

`Nc1ccn(C2CCC(CO)O2)c(=O)n1` (stereo not drawn): the fold change is 1.84 and 0.793.

In the case of `C=CCNC(=O)c1cccnc1-c1ccc(OC)c2ncccc12`, the fold change turned out to be 1.9.

Regarding `OCCCc1cn(CC2CCN(c3ncnc4nc[nH]c34)CC2)nn1`, the fold change worked out at 1.9.

As to `O=C(O)CNC(=O)Cc1c[nH]c2ccccc12`, the fold change was found to be 0.234.

Take `CC(=O)NCC1CN(c2ccc(N3CCOCC3)c(F)c2)C(=O)O1` (stereo not drawn): the fold change is 1.72 and 0.989.

Turning to `CSCCC(NC(C)=O)C(=O)O` (stereo not drawn), the fold change turned out to be 0.784.

Take `O=C1CN(c2ncnc3nc[nH]c23)CCN1CCc1ccccc1`: the fold change came out at 1.88.

As to `CCn1ncc(NC(=O)Cn2cc(-c3cccc(-n4cccn4)c3)cn2)n1`, the fold change was 1.27.
